# PubChem BioAssay (EPA / NIEHS)
# Inconclusive results are not listed. The source made the active and inactive calls. Rule for the calls: active = hit-call score of the fitted dose curve at least 0.9, where 1 is the maximum; inconclusive = response in the unintended direction; inactive = score below 0.9.
# What was measured:
# [1] = biological target: Cellular tumor antigen p53 (Homo sapiens) (UniProt P04637); experiment: TOX21_p53_BLA_p2_ratio: Tox21 HCT-116 p53 Agonism Beta-lactamase Assay, Ratio, Phase 2 (AID 2283592)
# In short: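 Readout: blue/green (460/530 nm) FRET emission ratio after 2 h CCF4-AM loading at room temperature, excitation 405 nm. HCT116 p53 bla cells, 16 h compound exposure at 37C, 5% CO2; agonist direction fitted against DMSO baseline.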
# [2] = biological target: Cellular tumor antigen p53 (Homo sapiens) (UniProt P04637); experiment: TOX21_p53_BLA_p3_ratio: Tox21 HCT-116 p53 Agonism Beta-lactamase Assay, Ratio, Phase 3 (AID 2283596)
# In short: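 Cells were seeded at 4000/well, rested 5 h at 37C, then dosed with DMSO compound solutions (217-fold dilution) for 16 h. CCF4-AM substrate was loaded for 2 h at room temperature, and the 460/530 nm emission ratio was fitted for gain of signal versus DMSO.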
# [3] = TOX21_p53_BLA_p4_viability: Viability Assessment in the Tox21 HCT-116 p53 Agonism Beta-lactamase Assay, Phase 4 (AID 2283597);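 note: hits lower the luminescence signal meaning cytotoxicity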
# In short: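 ATP content by CellTiter-Glo luminescence, 30 min RT, read after the beta-lactamase ratio step. Cells: HCT116, 4000/well, compound added after 5 h, exposure 16 h at 37C. Signal loss = reduced viability.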
# [4] = biological target: Cellular tumor antigen p53 (Homo sapiens) (UniProt P04637); experiment: TOX21_p53_BLA_p5_ratio: Tox21 HCT-116 p53 Agonism Beta-lactamase Assay, Ratio, Phase 5 (AID 2283599)
# In short: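 HCT-116 cells carrying a p53-inducible beta-lactamase reporter were seeded at 4000 cells/well and dosed after 5 h with compound in DMSO (217-fold dilution). After 16 h at 37C, CCF4-AM substrate was added for 2 h, and the 460/530 nm emission ratio was scored as gain-of-signal versus DMSO.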
# [5] = biological target: Cellular tumor antigen p53 (Homo sapiens) (UniProt P04637); experiment: TOX21_p53_BLA_p4_ratio: Tox21 HCT-116 p53 Agonism Beta-lactamase Assay, Ratio, Phase 4 (AID 2283601)
# In short: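 HCT116 cells carrying an inducible beta-lactamase reporter were plated at 4000 cells/well, rested 5 h, then exposed to compounds in DMSO (217-fold dilution) for 16 h at 37C. CCF4-AM substrate was loaded 2 h at room temperature; 460/530 nm emission ratio scored gain-of-signal versus DMSO.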
# [6] = Tanguay_ZF_120hpf_MORT_legacy: (Legacy) Oregon State University Tanguay Lab 120 Hour Post-fertilization zebrafish Assay for Mortality (AID 2283633);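 for AC50: fitted as increase in binary mortality versus DMSO negative control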
# In short: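 Brightfield scoring of embryo death (binary) at 24 and 120 hpf; static exposure 6–120 hpf, 28C, sealed and foil-covered. Pronase-dechorionated 5D wild-type larvae, single embryo per well. DMSO 0.64% v/v; trimethyltin chloride 5uM positive control.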
# [7] = Tanguay_ZF_120hpf_AXIS_legacy: (Legacy) Oregon State University Tanguay Lab 120 Hour Post-fertilization zebrafish Assay for Body Axis Malformation (AID 2283635)
# In short: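 Embryos: 5D wild-type, pronase-dechorionated 4 hpf; static exposure 6–120 hpf, 28C, sealed, dark, 1 embryo/well, 0.64% DMSO. 120 hpf axis malformation scored present/absent; dead embryos excluded. Analysed as gain of signal vs DMSO.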
# [8] = Tanguay_ZF_120hpf_EYE_legacy: (Legacy) Oregon State University Tanguay Lab 120 Hour Post-fertilization zebrafish Assay for Eye Malformation (AID 2283636);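 note: binary presence or absence of eye malformation scored by brightfield in 120 hpf larvae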
# In short: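 Static waterborne exposure of dechorionated zebrafish embryos (strain Tropical 5D), 6 to 120 hpf, sealed plates at 28C, 0.64% DMSO vehicle. Eye malformation is scored as a binary endpoint, with gain of signal analysed relative to DMSO.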
# [9] = Tanguay_ZF_120hpf_SNOU_legacy: (Legacy) Oregon State University Tanguay Lab 120 Hour Post-fertilization zebrafish Assay for Snout Malformation (AID 2283637)
# In short: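 Dechorionated zebrafish, individually housed from 6 hpf in covered, sealed wells at 28C with 0.64% DMSO vehicle, were examined at 120 hpf for snout malformation. Responses were binary and analysed positive-direction relative to DMSO.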
# [10] = Tanguay_ZF_120hpf_JAW_legacy: (Legacy) Oregon State University Tanguay Lab 120 Hour Post-fertilization zebrafish Assay for Jaw Malformation (AID 2283638);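 for AC50: active means more embryos with jaw malformation than DMSO controls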
# In short: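 Binary jaw-malformation calls at 120 hpf by brightfield imaging; DMSO (0.64% v/v) = baseline. Embryos: 5D wild-type, pronase-dechorionated, one per well from 6 hpf, static exposure, 28C, sealed, dark.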
# [11] = Tanguay_ZF_120hpf_PE_legacy: (Legacy) Oregon State University Tanguay Lab 120 Hour Post-fertilization zebrafish Assay for Pericardial Edema (AID 2283640)
# In short: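 Static waterborne exposure, 5D wild-type embryos, 28C, to 120 hpf; final DMSO 0.64% (vol/vol). Binary PE call at 120 hpf by brightfield; fitted upward vs DMSO baseline. 5uM trimethyltin chloride as positive control.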
# [12] = Tanguay_ZF_120hpf_BRAI_legacy: (Legacy) Oregon State University Tanguay Lab 120 Hour Post-fertilization zebrafish Assay for Brain Malformation (AID 2283641)
# In short: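 Read-out: binary brain morphology call at 120 hpf (brightfield), fitted in gain-of-signal direction vs DMSO. Wild-type Tropical 5D embryos, static exposure, 28C, 0.64% DMSO final; 5uM trimethyltin chloride as positive control.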
# [13] = Tanguay_ZF_120hpf_SOMI_legacy: (Legacy) Oregon State University Tanguay Lab 120 Hour Post-fertilization zebrafish Assay for Somite Malformation (AID 2283647)
# In short: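 Binary brightfield scoring of somite defects at 120 hpf in 5D wild-type larvae; one dechorionated embryo per well, static exposure from 6 hpf, 28C, sealed and dark. Final DMSO 0.64%; trimethyltin chloride 5uM positive control.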
# [14] = Tanguay_ZF_120hpf_PFIN_legacy: (Legacy) Oregon State University Tanguay Lab 120 Hour Post-fertilization zebrafish Assay for Pectoral Fin Malformation (AID 2283648);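 note: each larva judged yes or no for fin defect by brightfield with dead larvae skipped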
# In short: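 Scoring of pectoral fin malformation was binary, made at 120 hpf on larvae exposed statically from 6 hpf after enzymatic chorion removal. Activity was fitted upward relative to DMSO controls at 0.64% (vol/vol).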
# [15] = Tanguay_ZF_120hpf_CFIN_legacy: (Legacy) Oregon State University Tanguay Lab 120 Hour Post-fertilization zebrafish Assay for Caudal Fin Malformation (AID 2283649)
# In short: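 Dechorionated 5D wild-type zebrafish, static exposure 6–120 hpf, 28C, sealed and dark, 0.64% v/v DMSO final. Binary fin-malformation call at 120 hpf, brightfield; gain of signal vs DMSO baseline.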
# [16] = Tanguay_ZF_120hpf_PIG_legacy: (Legacy) Oregon State University Tanguay Lab 120 Hour Post-fertilization zebrafish Assay for Pigmentation Malformation (AID 2283650)
# In short: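 Endpoint is incidence of abnormal pigmentation at 120 hpf in dechorionated 5D zebrafish exposed singly from 6 hpf at 28C, DMSO vehicle at 0.64%. Embryos dying by 24 or 120 hpf are excluded from scoring.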
# [17] = TOX21_p53_BLA_p5_viability: Viability Assessment in the Tox21 HCT-116 p53 Agonism Beta-lactamase Assay, Phase 5 (AID 2283600)
# In short: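 ATP luminescence (CellTiter-Glo, 30 min, RT) served as the viability read-out, with loss of signal indicating cytotoxicity. Compounds in DMSO were pinned at a 217-fold dilution onto 4000 cells/well and incubated 16 h, 37C.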
# [18] = Tanguay_ZF_120hpf_YSE_legacy: (Legacy) Oregon State University Tanguay Lab 120 Hour Post-fertilization zebrafish Assay for Yolk Sac Edema (AID 2283634)
# In short: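 Binary brightfield scoring of yolk sac edema at 120 hpf; DMSO baseline, gain-of-signal fitting. Dechorionated 5D larvae, one per well, static exposure 6–120 hpf, 28C, 0.64% DMSO. Dead embryos not scored.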
# [19] = Tanguay_ZF_120hpf_OTIC_legacy: (Legacy) Oregon State University Tanguay Lab 120 Hour Post-fertilization zebrafish Assay for Otic Vesicle Malformation (AID 2283639)
# In short: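 Statically exposed wild-type 5D zebrafish embryos, kept sealed and dark at 28C through 120 hours post fertilization, were examined by brightfield microscopy for otic vesicle defects. Responses were recorded as present or absent and analysed relative to DMSO.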
# Cellular tumor antigen p53 (Homo sapiens), sequence (P04637 whole entry, looked up): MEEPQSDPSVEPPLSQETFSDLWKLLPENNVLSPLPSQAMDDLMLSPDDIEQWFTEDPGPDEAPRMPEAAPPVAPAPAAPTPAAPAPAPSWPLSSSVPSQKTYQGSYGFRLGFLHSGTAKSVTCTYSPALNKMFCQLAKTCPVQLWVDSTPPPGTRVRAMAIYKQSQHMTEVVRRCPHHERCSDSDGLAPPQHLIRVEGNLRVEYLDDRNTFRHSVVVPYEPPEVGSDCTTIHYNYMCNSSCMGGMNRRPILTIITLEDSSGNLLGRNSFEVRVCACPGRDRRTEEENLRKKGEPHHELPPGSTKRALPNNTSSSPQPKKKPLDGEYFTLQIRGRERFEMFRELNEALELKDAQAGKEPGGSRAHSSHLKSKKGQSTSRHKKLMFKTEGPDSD
smiles,measurement,setting,value
OB(O)O,outcome,[1],inactive
same,outcome,[2],inactive
same,outcome,[3],inactive
same,outcome,[4],inactive
same,outcome,[5],inactive
same,outcome,[6],inactive
same,outcome,[7],inactive
same,outcome,[8],inactive
same,outcome,[9],inactive
same,outcome,[10],inactive
same,outcome,[11],inactive
same,outcome,[12],inactive
same,outcome,[13],inactive
same,outcome,[14],inactive
same,outcome,[15],inactive
same,outcome,[16],inactive
CCCCC(CC)CN1C(=O)C2C3C=CC(C3)C2C1=O (stereo not given),outcome,[1],inactive
same,AC50,[3],73.3 µM (active)
same,outcome,[4],inactive
same,outcome,[17],inactive
same,outcome,[5],inactive
same,outcome,[6],inactive
same,outcome,[18],inactive
same,outcome,[7],inactive
same,outcome,[8],inactive
same,outcome,[9],inactive
same,outcome,[10],inactive
same,outcome,[19],inactive
same,outcome,[12],inactive
same,outcome,[13],inactive
same,outcome,[14],inactive
same,outcome,[15],inactive
same,outcome,[16],inactive
C=CCOC(Cn1ccnc1)c1ccc(Cl)cc1Cl (stereo not given),AC50,[6],13.8 µM (active)
same,outcome,[7],inactive
same,outcome,[8],inactive
same,AC50,[9],4.34 µM (active)
same,AC50,[10],3.98 µM (active)
same,outcome,[14],inactive
same,outcome,[15],inactive
CCOC(=O)C(C)Oc1ccc(Oc2cnc3cc(Cl)ccc3n2)cc1 (stereo not given),outcome,[6],inactive
same,outcome,[7],inactive
same,outcome,[8],inactive
same,outcome,[9],inactive
same,outcome,[10],inactive
same,outcome,[19],inactive
same,outcome,[11],inactive
same,outcome,[12],inactive
same,outcome,[13],inactive
same,outcome,[14],inactive
same,outcome,[15],inactive
same,outcome,[16],inactive
CSC(=O)c1cccc2nnsc12,outcome,[1],inactive
same,outcome,[2],inactive
same,outcome,[3],inactive
same,outcome,[4],inactive
same,outcome,[5],inactive
same,outcome,[6],inactive
same,outcome,[7],inactive
same,outcome,[8],inactive
same,outcome,[9],inactive
same,outcome,[10],inactive
same,outcome,[12],inactive
same,outcome,[13],inactive
same,outcome,[14],inactive
same,outcome,[15],inactive
same,outcome,[16],inactive
CCCCCCC(C)OC(=O)COc1nc(F)c(Cl)c(N)c1Cl (stereo not given),AC50,[1],82.3 µM (active)
same,outcome,[2],inactive
same,AC50,[3],76.9 µM (active)
same,outcome,[4],inactive
same,outcome,[17],inactive
same,AC50,[5],87.2 µM (active)
same,outcome,[6],inactive
same,outcome,[7],inactive
same,outcome,[8],inactive
same,outcome,[19],inactive
same,outcome,[11],inactive
same,outcome,[12],inactive
same,outcome,[13],inactive
same,outcome,[14],inactive
O=C(c1ccccc1)C1CCCCC1,outcome,[6],inactive
same,outcome,[18],inactive
same,outcome,[7],inactive
same,outcome,[8],inactive
same,outcome,[9],inactive
same,outcome,[10],inactive
same,outcome,[19],inactive
same,outcome,[11],inactive
same,outcome,[12],inactive
same,outcome,[13],inactive
same,outcome,[14],inactive
same,outcome,[15],inactive
same,outcome,[16],inactive
CCCCCOC(=O)COc1cc(N2C(=O)C3=C(CCCC3)C2=O)c(F)cc1Cl,outcome,[6],inactive
same,outcome,[7],inactive
same,outcome,[8],inactive
same,outcome,[9],inactive
same,outcome,[10],inactive
same,outcome,[19],inactive
same,outcome,[12],inactive
same,outcome,[13],inactive
same,outcome,[14],inactive
same,outcome,[15],inactive
same,outcome,[16],inactive
